Shown are actives, neighbours in structure and some others; about 7.3% of the full set was active somewhere.
HCMV inh: human cytomegalovirus inhibition | HFF cells, HCMV-luciferase reporter, 72 h; active compounds read low | activity change, negative = inhibition, % at 57.5 µM | actives 4.5% (n = 410,000) | AID 1259415; in the data active means activity change below about -60%; inconclusive means no clear call, values can overlap the other calls; inactive means above about -39%
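After 16 h attachment at 37C, HFF cells received test compound and HCMV-luciferase (1 PFU/cell); reporter luminescence read 72 h later, data normalized against buffer-only and known inhibitor Salinomycin.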
HCV inhibitor: inhibitors of hepatitis C virus infection | Huh7.5.1 HCVcc-Cre infection, luciferase reporter, 44 h | Potency, µM (series often up to 41.8 µM), without a hit: at the highest dose activity change, negative = inhibition, most hits filed as inhibitors | actives 3.4% (n = 340,000); active means well fitted inhibition curve with a large enough effect; inconclusive means small, poorly fitted or top-dose-only effect, or another doubt; inactive means no such curve, though single readings can be large or run the other way; further: potency means the concentration at half of the fitted maximal effect
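HCVcc-Cre virus at an moi near 0.5 was added right after compound to cells cultured 4 h from seeding (1,000 cells/well). Luciferase activity was determined 44 h later, 15 min after substrate addition at RT.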
Vaccinia Venus: inhibitors of vaccinia virus (Venus reporter); Vaccinia virus Venus reporter expression, fluorescence; Potency, µM (top dose mostly 36.5 µM), without a hit: at the top dose activity change, negative = inhibition, hits mostly inhibitors; actives 0.46% (n = 330,000); AID 720580; calls by dose curve; tested in A549 cells; further: potency means the concentration at half of the fitted maximal effect; nearly all actives have a fitted effect of over 30% in size
Vaccinia mCherry: vaccinia inhibition (mCherry reporter). actives 0.63% (n = 310,000). AID 720579. Potency, µM (highest dose often 36.5 µM), for inactives: at the highest dose activity change, negative = inhibition, usual class: inhibitors. Vaccinia virus mCherry reporter infection, fluorescence; calls by dose curve; tested in A549 cells; further: potency means the concentration at half of the fitted maximal effect; nearly all actives have a fitted effect of over 35% in size
FMDV inh: blocks foot and mouth disease virus; AID 1159524; actives 1.2% (n = 410,000); FMDV antiviral cell-based qHTS; Potency, µM (top dose mostly 57.9 µM), without a hit: at the highest dose activity change, negative = inhibition, hits mostly inhibitors; calls by dose curve; tested in HEK293T cells; further: read-out not given here; potency means the concentration at half of the fitted maximal effect; nearly all actives have a fitted effect of over 45% in size
* marks the source's active call; other numbers are inactive results. On the % scale 0 is the no-effect control and ±100 the full control effect.

What do the screens show for `Cn1nc(CC(=O)Nc2ccc(N3CCN(C(=O)OC(C)(C)C)CC3)cc2)c2ccccc2c1=O`?
HCMV inh: -79*; HCV inhibitor: inconclusive; Vaccinia Venus: -2%; Vaccinia mCherry: -9%; FMDV inh: inconclusive

How did CCOc1ccccc1NC(=O)C1CCN(S(=O)(=O)c2cc(Br)cc3c2N(C(C)=O)CC3)CC1 do in these assays?
HCMV inh: 2; Vaccinia Venus: -9%; Vaccinia mCherry: -9%; FMDV inh: inconclusive

How did Cc1ccc(OCC(=O)Nc2ccc(C(=O)OCc3cc(=O)n4ccsc4n3)cc2)cc1C do in these assays?
HCMV inh: 1; Vaccinia Venus: -13%; Vaccinia mCherry: -15%; FMDV inh: 35µM*

How did COc1ccc2c(c1)C(=O)/C(=C/C=C/c1ccccc1)CC2 do in these assays?
HCMV inh: -38; HCV inhibitor: 0%; FMDV inh: 6%

How did O=C(Nc1ccccc1Br)C1CCN(S(=O)(=O)c2cccs2)CC1 do in these assays?
HCMV inh: -75*; HCV inhibitor: 4%; Vaccinia Venus: -12%; Vaccinia mCherry: -22%; FMDV inh: -28%

Results for Cc1ccc(CSc2nnc3nc(C)cc(C)n23)cc1 ?
HCMV inh: -84*; HCV inhibitor: 9%; Vaccinia Venus: 23%; FMDV inh: -4%

What do the screens show for `O=C(Cn1cc(COc2ccc(Br)cc2)nn1)c1ccc(O)cc1`?
HCMV inh: -11; HCV inhibitor: inconclusive; Vaccinia Venus: -23%; Vaccinia mCherry: inactive; FMDV inh: 2%

What do the screens show for `CC(C)(C)c1ccc(OCc2ccc(C(=O)N/N=C/c3ccc(O)c(O)c3)cc2)cc1`?
HCMV inh: 2; HCV inhibitor: 5.6µM*; Vaccinia Venus: -11%; Vaccinia mCherry: -22%; FMDV inh: inconclusive

How did COc1ccccc1NC(=O)C1CCN(S(=O)(=O)c2ccc3c(c2)CC(C)N3C(C)=O)CC1 (centres undefined) do in these assays?
HCMV inh: -18; HCV inhibitor: -2%; Vaccinia Venus: -10%; Vaccinia mCherry: inactive; FMDV inh: -14%

Results for COc1cc(OC)cc(-c2cc3ccc(OC)cc3cn2)c1 ?
HCMV inh: 22; HCV inhibitor: inconclusive; Vaccinia Venus: inconclusive; Vaccinia mCherry: -14%; FMDV inh: -5%

Results for COc1cc(/C=C/C(=O)OCC(=O)N2CCN(S(=O)(=O)c3ccc(C)cc3C)CC2)cc(Cl)c1OC ?
HCMV inh: -25; HCV inhibitor: -2%; Vaccinia Venus: -14%; Vaccinia mCherry: inactive; FMDV inh: -18%

What do the screens show for `Cc1nnc(NC(=O)CSc2ncc(-c3ccccc3)[nH]2)s1`?
HCMV inh: 13; HCV inhibitor: 2%; FMDV inh: 35%

What do the screens show for `CC1CCCCN1C(=O)COC(=O)c1ccc(S(C)(=O)=O)c([N+](=O)[O-])c1` (centres undefined)?
Vaccinia Venus: -20%; Vaccinia mCherry: -17%

What do the screens show for `Cc1c(CCCN)c2ccccc2n1Cc1ccccc1`?
HCMV inh: -35; HCV inhibitor: 11µM*; Vaccinia Venus: -26%; Vaccinia mCherry: inconclusive; FMDV inh: 0%

Results for COc1ccc(C(c2c(C)[nH]n(C(N)=S)c2=O)C(C#N)C#N)cc1 (centres undefined) ?
HCMV inh: 12; HCV inhibitor: -2%; Vaccinia Venus: -6%; Vaccinia mCherry: -14%; FMDV inh: 25µM*

How did CC1(C)c2ssc(=S)c2-c2ccccc2N1C(=O)CSC1=NCCS1 do in these assays?
HCMV inh: -33; HCV inhibitor: inconclusive; FMDV inh: inconclusive

Results for CN1CCc2c(sc(NC(=O)CS(=O)(=O)c3ccccc3)c2C(N)=O)C1 ?
HCMV inh: -6; HCV inhibitor: 10%; Vaccinia Venus: 3%; Vaccinia mCherry: -11%; FMDV inh: -22%

Results for C[C@]12CCC3C(CCC4=CC(O)CC[C@@]43/C=N/O)C1(O)CCC2C1=CC(=O)OC1 (some centres undefined) ?
HCMV inh: -96*; HCV inhibitor: 2.2µM*; Vaccinia Venus: 0.32µM*; Vaccinia mCherry: inconclusive; FMDV inh: -17%

What do the screens show for `CC1CCN(C(=O)c2[nH]cnc2C(=O)N[C@@H](C)C(=O)OCc2ccccc2)CC1`?
HCMV inh: -10; HCV inhibitor: 3.5µM*; Vaccinia Venus: -16%; Vaccinia mCherry: inactive; FMDV inh: -29%

Results for CCCc1c(-c2ccc(F)cc2)ncn1Cc1ccccc1OC ?
HCMV inh: inconclusive; Vaccinia Venus: -17%; Vaccinia mCherry: -17%; FMDV inh: inconclusive

Results for O=C(COC(=O)c1ccc(NC(=O)C2CC=CCC2C(=O)O)cc1)c1ccccc1 (centres undefined) ?
HCMV inh: -17; HCV inhibitor: 4%; Vaccinia Venus: -13%; Vaccinia mCherry: -10%; FMDV inh: 11%

What do the screens show for `CCOc1ccc(S(=O)(=O)N(CC(=O)NCc2ccccc2OC)c2ccccc2)cc1`?
HCMV inh: -62*; Vaccinia Venus: inconclusive; Vaccinia mCherry: inconclusive; FMDV inh: inconclusive

How did COc1cccc(Nc2nc(N)nc(CCl)n2)c1 do in these assays?
HCMV inh: -80*; HCV inhibitor: inconclusive; Vaccinia Venus: inconclusive; Vaccinia mCherry: 10µM*; FMDV inh: 16%

What do the screens show for `C/C(=N\NC(=O)c1ccc(NS(=O)(=O)c2cccs2)cc1)c1cccs1`?
HCMV inh: -83*; HCV inhibitor: -21%; Vaccinia Venus: -2%; Vaccinia mCherry: 0%; FMDV inh: 21%

What do the screens show for `O=C(Cn1c(=O)oc2cc(S(=O)(=O)NCc3ccccc3)ccc21)NCc1ccccc1Cl`?
HCMV inh: 0; Vaccinia Venus: -17%; Vaccinia mCherry: -26%; FMDV inh: 11%

Results for Cc1ccc(S(=O)(=O)N[C@@H](C)CO)cc1 ?
HCMV inh: 82; Vaccinia Venus: -4%; Vaccinia mCherry: 11%; FMDV inh: -5%

How did COc1ccc(-n2nc([N+](=O)[O-])c(=NCCc3ccc(OC)c(OC)c3)n2O)cc1 do in these assays?
HCMV inh: inconclusive; HCV inhibitor: 13µM*; Vaccinia Venus: -14%; Vaccinia mCherry: -23%; FMDV inh: inconclusive

Results for CCOc1ccc(C(C(=O)NC2CCCC2)N(C(=O)c2snc(C(N)=O)c2N)c2cccc(O)c2)cc1 (centres undefined) ?
HCMV inh: -34; HCV inhibitor: 13µM*; Vaccinia Venus: 10%; Vaccinia mCherry: -12%; FMDV inh: -18%

Results for COc1ccc(N(C)C(=O)NCc2noc3ccc(C)cc23)c(OC)c1 ?
HCMV inh: -82*; Vaccinia Venus: 6%; Vaccinia mCherry: -3%; FMDV inh: -14%

Results for CCCN1CCN(CCCNC(=O)c2ccc3nc(N4CCC(C)CC4)sc3c2)CC1 ?
HCMV inh: -25; HCV inhibitor: 11µM*; Vaccinia Venus: -3%; Vaccinia mCherry: inactive; FMDV inh: inconclusive

How did COC(=O)c1ccc(OCC(O)CN2CCN(C(=O)c3ccco3)CC2)c(OC)c1 (centres undefined) do in these assays?
HCMV inh: 28; HCV inhibitor: 4%; Vaccinia Venus: -1%; Vaccinia mCherry: -11%; FMDV inh: -20%
